Inconclusive results are not listed. Entries that show only a call come without a potency. Active and inactive are the calls of the source. Calls come from the whole dose curve; as a rule, active = well fitted inhibition curve with a large enough effect; inconclusive = small, poorly fitted or top-dose-only effect; inactive = flat fitted curve, though single readings scatter.
What follows are compounds tested against Calcium and integrin-binding protein 1 (Homo sapiens) (UniProt Q99828) (assay: Primary qHTS for Identification of Calcium Integrin Binding Protein 1 (CIB1) Competitor (AID 1508620;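 note: GST tagged CIB1 binding a fluorescein labelled alphaIIb integrin peptide tracer; top concentration of the series differs between compounds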)). Conditions: CIB1-GST / FITC-alphaIIb peptide fluorescence polarization; series mostly up to 114 µM.
Sequence of Calcium and integrin-binding protein 1 (Homo sapiens) (Q99828 whole entry, looked up): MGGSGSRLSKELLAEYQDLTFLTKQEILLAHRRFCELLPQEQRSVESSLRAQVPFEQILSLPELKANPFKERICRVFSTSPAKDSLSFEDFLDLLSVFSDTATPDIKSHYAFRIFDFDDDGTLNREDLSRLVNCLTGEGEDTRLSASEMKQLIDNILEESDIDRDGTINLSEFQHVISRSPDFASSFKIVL
In short: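 Fluorescence polarization competition: CIB1-GST (1 uM final) preincubated with compound 15 min at room temperature, then FITC-labeled alphaIIb peptide (100 nM final) added for another 15 min. Polarization read at Ex 480/Em 540.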

Structure (SMILES)	Potency
O=C(Nc1ccc(F)c(C(F)(F)F)c1)Nc1nnc(-c2cccnc2)s1	inactive
Cc1cc(C)nc(NC(=S)N2CCN(c3ccc(F)c(Cl)c3)CC2)c1	inactive
COc1ccc(C2Nc3ccc(Cl)cc3C(=O)N2Cc2ccccc2)cc1COc1ccc(NC(C)=O)cc1 (stereo not given)	inactive
c1nc(NC[C@@H]2CCCO2)c2cc(-c3ccc4c(c3)OCO4)ccc2n1	inactive
CCc1nn2c(=O)cc(-c3ccncc3)nc2s1	inactive
Cc1cc(C)n2ncc(C(=O)Nc3cccc(C#N)c3)c2n1	inactive
Cc1cccc(NC(=O)c2cnn3c(C)cc(C)nc23)c1	inactive
CNc1oc(-c2cccc(-c3ccccc3)c2)nc1C#N	inactive
CN(C)c1cnc2c(O)ccc([S+](=O)([O-])Nc3ccccc3F)c2c1	inactive
COc1nccc(-c2nc(Nc3ccc(F)c(F)c3)c3ccccc3n2)c1OC	inactive
O=C(COc1ccccc1Br)NCCc1nc2ccccc2[nH]1	inactive
COc1ccc(C2Nc3ccccc3C(=O)N2Cc2ccccc2)cc1COc1ccc(NC(=O)c2ccccc2)cc1 (stereo not given)	inactive
CC(C)(C)OC(=O)Cc1nnc(-c2cc3ccccc3[nH]2)o1	inactive
O=C(OCC#CCSc1nnc(-c2cccc3ccccc23)o1)c1ccncc1	inactive
CC(=O)c1cccc(NC(=O)c2cnn3c(C)cc(C)nc23)c1	inactive
O=C(CNC(=O)c1ccccc1)OC(CCc1ccccc1)C(=O)Nc1cc(C(F)(F)F)ccc1Cl (stereo not given)	inactive
Cc1ccccc1C(=O)N1CCc2cc(-c3ccnc(NC(=O)Cc4ccccc4)n3)ccc21	inactive
O=C1c2ccccc2NC(c2ccc(Br)o2)N1O (stereo not given)	inactive
CC(=O)Nc1sc2c(c1C#N)CCN(C(C)C)C2	inactive
C[C@H](NC(c1ccc(F)cc1)c1ccc2cccnc2c1O)c1ccccc1 (stereo not given in full)	inactive

Structure (SMILES)	Potency
CC(C)(C)c1cccc(NC(=O)Nc2nnc(-c3ccncc3)s2)c1	inactive
c1nc(NCC2CCCCO2)c2cc(-c3ccc4c(c3)OCO4)ccc2n1 (stereo not given)	inactive
COc1cc(-c2csc(N3CCC(C(N)=O)CC3)n2)cc(OC)c1OC	inactive
O=C(Nc1cccc(Cc2ccccc2)c1)c1ccc(-c2cccc([N+](=O)[O-])c2)o1	inactive
O=S(=O)(NC1CCC(CNS(=O)(=O)c2c(F)cccc2F)CC1)c1ccc2c(c1)OCCO2 (stereo not given)	inactive
COc1cccc(-c2ccc3ncnc(NCc4cc(C)cs4)c3c2)c1	inactive
O=S(=O)(c1ccc2c(c1)OCCO2)N1CCN(S(=O)(=O)c2c(F)cccc2F)CC1	inactive
N#Cc1nc(NCCCO)nc(Nc2ccccc2)n1	inactive
Cc1cnc(-c2ccccc2C(C)C)nc1NCC1CCN(c2cccnc2)C1 (stereo not given)	inactive
O=S(=O)(NN1CCOCC1)c1ccc(Br)cc1	inactive
Cc1nc(NCc2ccc(-c3cccnc3)cc2)c2ccccc2n1	inactive
O=C1CCc2cc(S(=O)(=O)Nc3ccc(F)c(Cl)c3)ccc2N1	inactive
O=C1NC(=O)/C(=C/c2cccn2-c2ccc(P(=O)(O)O)cc2)N1	inactive
N#Cc1nc(Nc2cccc(F)c2)nc(NC2CCCC2)n1	inactive
CC(C)c1ccccc1-c1ncc(F)c(NCc2ccc(-c3ccn[nH]3)cc2)n1	inactive
Cc1ccc(NS(=O)(=O)c2ccc3c(c2)N(C)C(=O)CO3)cc1C	inactive
Cc1cc(NS(=O)(=O)c2ccc(NC(=O)Cc3cccc(Cl)c3)cc2)no1	inactive
Cc1ccc(OCCn2c(CCNC(=O)Cc3ccccc3F)nc3ccccc32)cc1	inactive
O=C(OCC#CCSc1nnc(-c2cccc3ccccc23)o1)C1CCC1	inactive
CCOc1ccccc1-c1nnc2n1N=C(c1ccc(OC)c(OC)c1)CS2	inactive
